Screening data from PubChem BioAssay.
HP1b binding inh = HTS for Inhibitors of HP1-beta Chromodomain Interactions with Methylated Histone Tails | 390,000 tested, 0.56% active | AID 540317, 2011 | AlphaScreen HP1-beta / biotin-H3K9me3 peptide binding | Chromobox protein homolog 1 (Homo sapiens), P83916 | Potency, µM (top dose mostly 114 µM), hits mostly inhibitors; further: nearly all actives have a fitted effect of over 70% in size
Target sequence (P83916 whole entry, looked up): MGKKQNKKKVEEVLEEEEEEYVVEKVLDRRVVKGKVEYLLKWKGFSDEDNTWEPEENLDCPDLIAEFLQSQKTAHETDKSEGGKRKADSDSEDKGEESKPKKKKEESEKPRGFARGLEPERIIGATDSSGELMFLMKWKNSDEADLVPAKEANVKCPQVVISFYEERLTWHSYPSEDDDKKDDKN
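HP1-beta protein (50 nM final) preincubated 30 min at room temperature with biotinylated H3(1-18)K9me3 peptide (50 nM) in PBS pH 7.4, 0.01% Tween-20, then compound added for 30 min. AlphaScreen streptavidin donor/nickel chelate acceptor beads (10 ug/mL final), 30 min dark, luminescence read.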
BAZ2B block = qHTS Assay for Inhibitors of BAZ2B; 360,000 tested, 4.4% active; AlphaScreen BAZ2B-H3K14Ac peptide displacement; Bromodomain adjacent to zinc finger domain protein 2B (Homo sapiens), Q9UIF8; Potency, µM (highest dose often 114 µM), actives largely listed as inhibitors; AID 504333, 2011; further: nearly all actives have a fitted effect of over 60% in size
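Compounds, titrated to a top concentration of 110 uM, were incubated 30 min at room temperature with preformed BAZ2B/acetyl-K14 H3 peptide complex (50 nM each). Proximity signal was measured by AlphaScreen after 20 min with beads.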
L3MBTL1 inh = qHTS Assay for the Inhibitors of L3MBTL1. Lethal(3)malignant brain tumor-like protein 1 (Homo sapiens), Q9Y468. AlphaScreen L3MBTL1–H3K9me1 peptide binding. Potency, µM (series often up to 57.1 µM), most hits filed as inhibitors. 230,000 tested, 0.66% active. AID 485360, 2010; further: nearly all actives have a fitted effect of over 60% in size
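L3MBTL1 (50 nM) pre-complexed 30 min with biotinylated H3(1-15)K9me1 peptide (75 nM), then compounds added for 30 min at room temperature; AlphaScreen streptavidin donor/nickel chelate acceptor beads (10 ug/mL final) read after 30 min dark incubation.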
JMJD2A Tudor inh = qHTS Assay for Inhibitors of JMJD2A-Tudor Domain; AID 504339, 2011; Potency, µM (doses to about 114 µM), hits mostly inhibitors; 390,000 tested, 4.4% active; AlphaScreen JMJD2A-Tudor / H3K4me3 peptide binding; further: nearly all actives have a fitted effect of over 50% in size
G9a block = qHTS Assay for Inhibitors of Histone Lysine Methyltransferase G9a | G9a H3K9 monomethylation, AlphaScreen, 2 h | Potency, µM (doses to about 102 µM), hits mostly inhibitors | 350,000 tested, 8.8% active | AID 504332, 2011; further: nearly all actives have a fitted effect of over 75% in size
Target sequence (Q96KQ7 913-1193 limits assumed): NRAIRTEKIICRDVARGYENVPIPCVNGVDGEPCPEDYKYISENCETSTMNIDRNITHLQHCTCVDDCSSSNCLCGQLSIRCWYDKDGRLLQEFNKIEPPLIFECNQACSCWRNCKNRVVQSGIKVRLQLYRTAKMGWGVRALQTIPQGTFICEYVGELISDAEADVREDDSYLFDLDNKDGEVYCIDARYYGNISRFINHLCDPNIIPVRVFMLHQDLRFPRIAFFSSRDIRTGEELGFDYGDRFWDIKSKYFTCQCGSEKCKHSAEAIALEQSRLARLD
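Step 1: enzyme (final 20 nM) with compound, 15 min RT. Step 2: substrate peptide 500 nM and SAM 20 uM, 2 h RT. Step 3: anti-H3K9me1 antibody and AlphaScreen beads, 10 min, then plate read.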
Large screens that a line does not name were inactive; ! = not active in a repeat. In the library only some 11% were active in any assay of this set; here they are far more common. The call rests on the fitted dose curve; in most records, active means well fitted inhibition curve with a large enough effect; inconclusive means small, poorly fitted or top-dose-only effect; inactive means no such curve, though single readings can be large or run the other way.

COc1ccc(C2C(C(=O)OC(C)C)=C(C)N=c3s/c(=C\c4cccs4)c(=O)n32)cc1 (centres undefined)	BAZ2B block inconclusive
CCC(Nc1ccc(-c2nc(-c3ccco3)no2)cc1[N+](=O)[O-])c1ccccc1 (centres undefined)	none (no result: L3MBTL1 inh)
CCOc1ccc(CNC(=O)c2cc3cc(S(=O)(=O)N4CCCCC4)ccc3n2C)cc1	none (no result: L3MBTL1 inh)
COc1cc(C2CC(=O)N3CN(Cc4ccco4)CSC3=C2C#N)ccc1OCc1ccccc1 (centres undefined)	HP1b binding inh inconclusive, BAZ2B block 45µM, JMJD2A Tudor inh 22µM, G9a block 1.3µM
CC1C/C(=N/Nc2ccc([N+](=O)[O-])cc2[N+](=O)[O-])CC(C)(C)C1 (centres undefined)	HP1b binding inh 8.91µM, BAZ2B block 10µM, L3MBTL1 inh inconclusive, JMJD2A Tudor inh 5.62µM, G9a block 10µM
Cc1cc(C)n(CCNC(=O)CC2C(=O)NCCN2Cc2ccccc2C(F)(F)F)n1 (centres undefined)	G9a block 45µM
O=C1CCc2cc(S(=O)(=O)Nc3cccc(C(F)(F)F)c3)ccc2N1	none (no result: HP1b binding inh, BAZ2B block, L3MBTL1 inh, G9a block)
CN(C)c1ccc(C(=S)NC2CCCCC2)cc1	HP1b binding inh inconclusive, L3MBTL1 inh inconclusive, JMJD2A Tudor inh inconclusive, G9a block 5.6µM
C=C1[C@@H]2CC[C@H](C2)C1(C)C	none (no result: HP1b binding inh, BAZ2B block, L3MBTL1 inh, JMJD2A Tudor inh)
CN(C)c1ccc(N=Nc2cccc3ccoc23)cc1	HP1b binding inh 18µM, BAZ2B block 5.6µM, L3MBTL1 inh 10µM, JMJD2A Tudor inh 25µM, G9a block 6.3µM
COc1ccc2ccccc2c1C1CC(=O)N2CN(Cc3ccco3)CSC2=C1C#N (centres undefined)	HP1b binding inh inconclusive, JMJD2A Tudor inh inconclusive, G9a block 0.56µM
Cc1cccc(CSc2ncc(Cl)c(C(=O)Nc3sc4c(c3C(N)=O)CCCC4)n2)c1	none (no result: L3MBTL1 inh)
CC[n+]1ccc2cc(OC)c(OC)cc2c1Cc1ccc(OC)c(OC)c1	HP1b binding inh 40µM, BAZ2B block 79µM, JMJD2A Tudor inh 25µM, G9a block 22µM
CN1Cc2c(N)cccc2C(c2ccccc2)C1 (centres undefined)	G9a block 14µM!
COc1ccc(NC(=O)N2CCc3c([nH]c4ccc(OC)cc34)C2c2ccc(OC)cc2)cc1 (centres undefined)	BAZ2B block inconclusive, JMJD2A Tudor inh inconclusive, G9a block inconclusive (no result: L3MBTL1 inh)
Cc1nc2nc(SCC(=O)NCCc3ccc(Cl)cc3)nn2c(C)c1Cc1ccccc1	none (no result: L3MBTL1 inh)
CN(Cc1cn(C)nc1-c1cccc(Cl)c1)Cc1nccn1C	BAZ2B block inconclusive
CCCOc1ccccc1-c1nc2n[nH]nc2c(=O)[nH]1	G9a block 14µM! (no result: BAZ2B block, L3MBTL1 inh)
CNC(=O)c1nnsc1S(=O)(=O)c1ccc(Cl)cc1	L3MBTL1 inh inconclusive, G9a block 14µM
N#Cc1ccc(NC(=O)COC(=O)CCc2nc3ccccc3c(=O)[nH]2)cc1	G9a block 50.1µM
c1csc(CNc2ccc3c(c2)OCCO3)c1	BAZ2B block 50.1µM, JMJD2A Tudor inh inconclusive, G9a block 3.55µM
COCc1c(C(=O)NCc2ccccc2CN2CCCC2)oc2ccccc12	none
Cc1cc(=O)[nH]c(N/N=C/c2cc(C)n(-c3ccccc3)c2C)n1	L3MBTL1 inh inconclusive, JMJD2A Tudor inh inconclusive, G9a block inconclusive
Cc1cccc(-c2noc(CN(C3CCCCC3)S(=O)(=O)c3ccc(F)cc3)n2)c1	none (no result: L3MBTL1 inh)
CCOc1ccccc1NC(=O)CSc1nnc2ccc(-c3cccnc3)nn12	none
C=C1c2ccccc2O[C@H](C(=O)OCC)[C@@H]1CC(C)(C)c1ccccc1	none (no result: HP1b binding inh, BAZ2B block, L3MBTL1 inh, JMJD2A Tudor inh)
O=C(CSc1n[nH]c(=O)[nH]c1=O)c1ccccc1	BAZ2B block inconclusive, G9a block inconclusive
Cc1nn(-c2ccccc2)c(N2CCCC2)c1/C=N/Nc1ccc(S(N)(=O)=O)cc1[N+](=O)[O-]	HP1b binding inh 40µM, BAZ2B block 10µM, L3MBTL1 inh inconclusive, JMJD2A Tudor inh 7.1µM, G9a block 10µM
COc1ccc(Br)cc1CN1CCC(N2CCCC2)CC1	HP1b binding inh inconclusive, BAZ2B block 31.6µM, JMJD2A Tudor inh inconclusive, G9a block 25.1µM
CC(=O)Nc1ccc2c(c1)C(=Nc1cccc(C)c1)c1ccccc1-2	HP1b binding inh inconclusive, JMJD2A Tudor inh 32µM (no result: BAZ2B block, L3MBTL1 inh, G9a block)
CCOc1ccc(Sc2cc(C(=O)NCCCOC)c3ccccc3n2)cc1	none (no result: L3MBTL1 inh)
OCC1OC(Oc2cccc3ccccc23)C(O)C(O)C1O (centres undefined)	none (no result: L3MBTL1 inh)
Cc1cccc2cc3c(nc12)SC(=NCC1CCCO1)N(Cc1ccco1)C3 (centres undefined)	HP1b binding inh inconclusive, BAZ2B block inconclusive, JMJD2A Tudor inh 56µM, G9a block 6.3µM
C=C1CCN(C(Cc2ccccc2)C(=O)NC2CCN(Cc3ccccc3)CC2)S(=O)(=O)c2ccccc21 (centres undefined)	none (no result: BAZ2B block, L3MBTL1 inh, G9a block)
COc1cccc(OC)c1OCCN1CCCC1	none (no result: G9a block)
CC(C)Oc1ccc(CNC(=O)CCn2c(=O)c3cccn3c3ccc(F)cc32)cc1	none (no result: L3MBTL1 inh)
Cc1ccc2c(c1)NC(=O)C(CC(=O)NCCCN1CCN(C3CCCCC3)CC1)O2 (centres undefined)	G9a block inconclusive (no result: HP1b binding inh, JMJD2A Tudor inh)
COc1cccc(-c2nnc3n2N=C(c2ccccc2OC)CS3)c1	none (no result: HP1b binding inh, BAZ2B block, L3MBTL1 inh, G9a block)
CC(C)c1nc(Nc2nc3ccccc3o2)nc2c1CCCC2	none (no result: HP1b binding inh, BAZ2B block, L3MBTL1 inh, G9a block)
Cc1cccc(C)c1NC(=S)N/N=C/c1ccccc1C(=O)O	none (no result: G9a block)
